Laboratory results taken from the supplement of paper PMC10849652.
About 8,800 targets were measured; listed, in parts, are those with a hit and a random draw of the rest. About 0.5% of all pairs of compound and target were hits.

How the values were obtained:
Assay in all cases: log2 fold change, soluble protein after heating vs DMSO (PISA); higher = thermal stabilisation; K562 lysate, 10 uM; active = over 0.2 and 3.5 SD of the protein, either way, in both replicates (recomputed)
[1] = compound: C1=CC=C(C=C1)[C@H](COC2=CC3=C(C=C2)NC(=O)N3)NC(=O)C4=CC=CN(C4=O)CC5=CC(=C(C=C5)F)F
In short: (§1)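 Soluble protein was defined as the supernatant remaining after 21,000xg for 90 min, following pooling of heated aliquots and adjustment to 0.5% NP-40 at 4°C. Before that, crude K562 extract at 1 mg/mL protein in PBS pH 7.4 with 1 mM MgCl2 was treated with 10 μM compound for 30 min and heated for 3 min across 48°C-58°C. Quantification used TMTpro 16plex LC-MS/MS with channel sums equalised, and values are log-two fold changes in thermal stability relative to solvent controls from duplicates.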

[2] = compound: CC1=C(SC2=C1C(=N[C@H](C3=NN=C(N32)C)CC(=O)N)C4=CC=C(C=C4)Cl)C
In short: as §1

[3] = compound: CC1=C2C(=CC=C1)N=C(N(C2=O)C3=CC=CC=C3C)CN4C=NC5=C(N=CN=C54)N
In short: as §1

[4] = compound: Cc1sc2c(c1C)C(c1ccc(Cl)cc1)=N[C@@H](CC(=O)OC(C)(C)C)c1nnc(C)n1-2
In short: as §1

[5] = compound: c1ccc([C@@H]2C[C@H]2NC2CCNCC2)cc1
In short: as §1

Measured: log2 fold change

LAP3 (UniProt P28838)
inactive: [1] -0.043 | [2] 0.021 | [3] -0.139 | [4] -0.056 | [5] -0.285

MOSPD2 (UniProt Q8NHP6)
inactive: [1] -0.024 | [2] 0.029 | [3] 0.047 | [4] -0.078 | [5] -0.013

MAT2B (UniProt Q9NZL9)
inactive: [1] -0.008 | [2] 0.014 | [3] -0.044 | [4] -0.003 | [5] -0.002

MPP5 (UniProt Q8N3R9)
inactive: [1] -0.044 | [2] 0.045 | [3] -0.006 | [4] 0.029 | [5] -0.11

LAMP1 (UniProt P11279)
inactive: [1] -0.006 | [2] 0.008 | [3] 0.017 | [4] -0.125 | [5] -0.299

MAPK14 isoform 2 (UniProt Q16539)
inactive: [1] 0.008 | [2] -0.053 | [3] 0.014 | [4] -0.028 | [5] 0.154

MCMBP isoform 2 (UniProt Q9BTE3)
UniProt Q9BTE3, sequence (Q9BTE3 whole entry, looked up): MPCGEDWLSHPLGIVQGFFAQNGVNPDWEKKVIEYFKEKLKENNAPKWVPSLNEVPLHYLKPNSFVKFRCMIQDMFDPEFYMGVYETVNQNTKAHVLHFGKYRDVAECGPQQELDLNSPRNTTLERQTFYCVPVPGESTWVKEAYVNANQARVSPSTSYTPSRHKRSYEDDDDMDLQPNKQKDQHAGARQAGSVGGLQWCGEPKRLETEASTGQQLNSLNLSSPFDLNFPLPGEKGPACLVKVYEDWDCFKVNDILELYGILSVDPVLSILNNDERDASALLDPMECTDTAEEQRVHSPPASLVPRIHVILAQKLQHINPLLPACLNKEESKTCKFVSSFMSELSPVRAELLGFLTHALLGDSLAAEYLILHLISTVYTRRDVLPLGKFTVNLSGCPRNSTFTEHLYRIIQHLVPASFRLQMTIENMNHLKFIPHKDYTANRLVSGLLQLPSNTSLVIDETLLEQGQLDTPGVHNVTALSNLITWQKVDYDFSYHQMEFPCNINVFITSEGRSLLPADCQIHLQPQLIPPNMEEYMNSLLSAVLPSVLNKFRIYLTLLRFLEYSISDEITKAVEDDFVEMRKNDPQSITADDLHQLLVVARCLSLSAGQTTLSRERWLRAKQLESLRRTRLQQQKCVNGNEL
inactive: [1] 0.045 | [2] 0.02 | [3] 0.007 | [4] 0.018

LYN (UniProt P07948)
inactive: [1] -0.063 | [2] -0.103 | [3] -0.091 | [4] -0.032 | [5] 0.011

KIF4A (UniProt O95239)
inactive: [1] -0.042 | [2] 0.012 | [3] 0.035 | [4] 0.06 | [5] 0.005

MAP2K4 isoform 2 (UniProt P45985)
inactive: [1] -0.018 | [2] 0.005 | [3] -0.065 | [4] -0.013 | [5] 0.188

KRI1 (UniProt Q8N9T8)
inactive: [1] 0.053 | [2] 0.043 | [3] 0.027 | [4] -0.048 | [5] -0.039

MGAT5 (UniProt Q09328)
inactive: [1] 0.088 | [2] -0.027 | [3] -0.171 | [4] 0.017 | [5] 0.083

LRWD1 (UniProt Q9UFC0)
inactive: [1] -0.027 | [2] 0.044 | [3] -0.012 | [4] 0.023 | [5] 0.039

MAP4K4 isoform 3 (UniProt O95819)
inactive: [1] 0.022 | [2] 0.029 | [3] 0.015 | [4] -0.021 | [5] 0.083

KLHL12 isoform 2 (UniProt Q53G59)
inactive: [1] 0.152 | [2] -0.049 | [3] -0.013 | [4] 0.161

MAST4 (UniProt O15021)
inactive: [1] 0.007 | [2] -0.019 | [3] -0.037 | [4] 0.023 | [5] 0

MAP4 isoform 5 (UniProt P27816)
inactive: [1] -0.065 | [2] 0.099 | [3] 0.163 | [4] 0.181

LIMS1 isoform 3 (UniProt P48059)
inactive: [1] -0.006 | [2] 0.006 | [3] -0.026 | [4] 0.037 | [5] -0.057

LYAR (UniProt Q9NX58)
UniProt Q9NX58, sequence (Q9NX58 whole entry, looked up): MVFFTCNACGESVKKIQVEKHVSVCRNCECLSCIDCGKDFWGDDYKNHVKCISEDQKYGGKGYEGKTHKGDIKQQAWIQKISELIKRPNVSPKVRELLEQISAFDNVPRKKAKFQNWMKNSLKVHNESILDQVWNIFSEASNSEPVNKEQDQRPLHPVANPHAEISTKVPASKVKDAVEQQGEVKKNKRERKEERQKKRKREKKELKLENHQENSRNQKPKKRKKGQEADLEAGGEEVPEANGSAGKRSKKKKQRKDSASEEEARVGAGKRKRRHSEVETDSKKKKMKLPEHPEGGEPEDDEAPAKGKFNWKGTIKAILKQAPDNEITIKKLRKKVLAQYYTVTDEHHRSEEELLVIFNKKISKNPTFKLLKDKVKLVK
inactive: [1] 0.051 | [2] 0.015 | [3] -0.006 | [4] 0.031 | [5] 0.11

MCCC1 (UniProt Q96RQ3)
inactive: [1] -0.063 | [2] 0.015 | [3] 0.046 | [4] 0.002 | [5] 0.059

MBLAC2 (UniProt Q68D91)
inactive: [1] -0.011 | [2] -0.005 | [3] 0.001 | [4] 0.013 | [5] -0.033

LUZP1 (UniProt Q86V48)
inactive: [1] 0.039 | [2] -0.113 | [3] 0.032 | [4] 0.007 | [5] -0.056

MED14 (UniProt O60244)
inactive: [1] -0.037 | [2] 0.035 | [3] 0.034 | [4] -0.029 | [5] 0

MAP4 (UniProt P27816)
inactive: [1] 0.027 | [2] 0.012 | [3] -0.012 | [4] -0.027 | [5] -0.043

MAP1S (UniProt Q66K74)
inactive: [1] 0.029 | [2] 0.011 | [3] 0.021 | [4] 0.019 | [5] 0.018

MAP2K2 (UniProt P36507)
UniProt P36507, sequence (P36507 whole entry, looked up): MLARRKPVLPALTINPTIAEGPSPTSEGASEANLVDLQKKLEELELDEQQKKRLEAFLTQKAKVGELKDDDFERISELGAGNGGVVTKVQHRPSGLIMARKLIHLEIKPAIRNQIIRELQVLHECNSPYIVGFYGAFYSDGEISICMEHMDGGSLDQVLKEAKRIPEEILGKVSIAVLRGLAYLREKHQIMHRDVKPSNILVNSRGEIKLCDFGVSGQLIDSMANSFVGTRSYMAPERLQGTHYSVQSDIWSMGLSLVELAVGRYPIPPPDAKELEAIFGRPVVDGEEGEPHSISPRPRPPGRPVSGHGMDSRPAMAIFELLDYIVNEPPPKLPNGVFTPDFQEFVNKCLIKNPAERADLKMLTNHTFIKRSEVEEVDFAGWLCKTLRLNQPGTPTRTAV
inactive: [1] -0.04 | [2] 0.022 | [3] -0.047 | [4] -0.068 | [5] 0.064

MAPK1 (UniProt P28482)
inactive: [1] 0.045 | [2] -0.006 | [3] -0.016 | [4] 0.039 | [5] 0.012

MED8 isoform 2 (UniProt Q96G25)
inactive: [1] -0.047 | [2] -0.033 | [3] -0.048 | [4] -0.039 | [5] 0.063

MORC2 (UniProt Q9Y6X9)
inactive: [1] -0.068 | [2] 0.043 | [3] 0.049 | [4] -0.014 | [5] 0.018

MAPKAPK3 (UniProt Q16644)
inactive: [1] 0.03 | [2] -0.031 | [3] -0.005 | [4] 0.009 | [5] 0.019

MMS19 isoform 8 (UniProt Q96T76)
inactive: [1] -0.024 | [2] 0.001 | [3] 0.032 | [4] -0.005 | [5] 0.018

MRPL46 (UniProt Q9H2W6)
inactive: [1] 0.022 | [2] -0.012 | [3] 0.021 | [4] 0.026 | [5] 0.199

KIF14 (UniProt Q15058)
inactive: [1] 0.028 | [2] -0.148 | [3] 0.059 | [4] -0.012 | [5] 0.039

LRRC40 (UniProt Q9H9A6)
inactive: [1] 0.001 | [2] 0.003 | [3] 0.003 | [4] 0.012 | [5] 0.034

LZTR1 (UniProt Q8N653)
UniProt Q8N653, sequence (Q8N653 whole entry, looked up): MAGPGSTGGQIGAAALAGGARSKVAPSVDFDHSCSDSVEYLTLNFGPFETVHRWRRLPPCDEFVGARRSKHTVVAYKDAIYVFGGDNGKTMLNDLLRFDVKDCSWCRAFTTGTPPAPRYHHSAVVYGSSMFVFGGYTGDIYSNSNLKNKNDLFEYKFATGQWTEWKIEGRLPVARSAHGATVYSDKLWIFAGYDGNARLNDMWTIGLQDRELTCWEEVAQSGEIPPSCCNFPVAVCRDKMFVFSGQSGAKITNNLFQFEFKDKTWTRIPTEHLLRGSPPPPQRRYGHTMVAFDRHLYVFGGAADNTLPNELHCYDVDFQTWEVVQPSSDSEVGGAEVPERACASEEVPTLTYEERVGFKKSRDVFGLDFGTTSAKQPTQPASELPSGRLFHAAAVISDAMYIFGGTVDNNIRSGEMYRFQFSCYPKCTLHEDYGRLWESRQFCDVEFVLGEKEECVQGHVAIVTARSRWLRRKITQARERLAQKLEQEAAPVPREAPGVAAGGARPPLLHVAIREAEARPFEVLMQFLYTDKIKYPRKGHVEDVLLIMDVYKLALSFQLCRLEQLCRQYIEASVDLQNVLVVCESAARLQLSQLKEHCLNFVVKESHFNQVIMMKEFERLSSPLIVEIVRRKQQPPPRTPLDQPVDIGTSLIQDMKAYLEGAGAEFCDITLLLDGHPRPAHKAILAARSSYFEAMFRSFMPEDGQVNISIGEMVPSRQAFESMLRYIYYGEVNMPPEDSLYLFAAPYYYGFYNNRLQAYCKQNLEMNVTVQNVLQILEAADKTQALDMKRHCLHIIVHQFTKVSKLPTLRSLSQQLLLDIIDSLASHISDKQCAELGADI
inactive: [1] -0.237 | [2] 0.004 | [3] 0.005 | [4] -0.004 | [5] 0.036

MAPK6 (UniProt Q16659)
inactive: [1] 0.062 | [2] -0.015 | [3] -0.016 | [4] -0.001 | [5] -0.037

METTL2A (UniProt Q96IZ6)
inactive: [1] 0.003 | [2] -0.004 | [3] 0.046 | [4] 0 | [5] 0.106

LIG3 (UniProt P49916)
inactive: [1] -0.003 | [2] -0.018 | [3] -0.014 | [4] -0.035 | [5] 0.021

LAS1L (UniProt Q9Y4W2)
inactive: [1] -0.002 | [2] 0 | [3] -0.023 | [4] 0.02 | [5] -0.026

MAPKAPK5 (UniProt Q8IW41)
inactive: [1] 0.034 | [2] 0.027 | [3] 0.014 | [4] 0.013 | [5] 0.01

LSG1 (UniProt Q9H089)
inactive: [1] 0.068 | [2] 0.038 | [3] 0.084 | [4] -0.028 | [5] -0.044

LDAH isoform 2 (UniProt Q9H6V9)
inactive: [1] -0.119 | [2] 0.018 | [3] 0.001 | [4] 0.075 | [5] -0.002

MAD2L1BP isoform 3 (UniProt Q15013)
inactive: [1] 0.003 | [2] 0.005 | [3] -0.013 | [4] -0.01 | [5] -0.006

MAD2L2 (UniProt Q9UI95)
inactive: [1] -0.032 | [2] -0.006 | [3] -0.018 | [4] -0.085 | [5] 0.096

KPNA4 (UniProt O00629)
inactive: [1] 0.06 | [2] -0.068 | [3] 0.044 | [4] 0.011 | [5] -0.169

LRCH3 (UniProt Q96II8)
inactive: [1] -0.038 | [2] -0.044 | [3] 0.025 | [4] -0.014 | [5] -0.028

KIF26A (UniProt Q9ULI4)
UniProt Q9ULI4, sequence (Q9ULI4 whole entry, looked up): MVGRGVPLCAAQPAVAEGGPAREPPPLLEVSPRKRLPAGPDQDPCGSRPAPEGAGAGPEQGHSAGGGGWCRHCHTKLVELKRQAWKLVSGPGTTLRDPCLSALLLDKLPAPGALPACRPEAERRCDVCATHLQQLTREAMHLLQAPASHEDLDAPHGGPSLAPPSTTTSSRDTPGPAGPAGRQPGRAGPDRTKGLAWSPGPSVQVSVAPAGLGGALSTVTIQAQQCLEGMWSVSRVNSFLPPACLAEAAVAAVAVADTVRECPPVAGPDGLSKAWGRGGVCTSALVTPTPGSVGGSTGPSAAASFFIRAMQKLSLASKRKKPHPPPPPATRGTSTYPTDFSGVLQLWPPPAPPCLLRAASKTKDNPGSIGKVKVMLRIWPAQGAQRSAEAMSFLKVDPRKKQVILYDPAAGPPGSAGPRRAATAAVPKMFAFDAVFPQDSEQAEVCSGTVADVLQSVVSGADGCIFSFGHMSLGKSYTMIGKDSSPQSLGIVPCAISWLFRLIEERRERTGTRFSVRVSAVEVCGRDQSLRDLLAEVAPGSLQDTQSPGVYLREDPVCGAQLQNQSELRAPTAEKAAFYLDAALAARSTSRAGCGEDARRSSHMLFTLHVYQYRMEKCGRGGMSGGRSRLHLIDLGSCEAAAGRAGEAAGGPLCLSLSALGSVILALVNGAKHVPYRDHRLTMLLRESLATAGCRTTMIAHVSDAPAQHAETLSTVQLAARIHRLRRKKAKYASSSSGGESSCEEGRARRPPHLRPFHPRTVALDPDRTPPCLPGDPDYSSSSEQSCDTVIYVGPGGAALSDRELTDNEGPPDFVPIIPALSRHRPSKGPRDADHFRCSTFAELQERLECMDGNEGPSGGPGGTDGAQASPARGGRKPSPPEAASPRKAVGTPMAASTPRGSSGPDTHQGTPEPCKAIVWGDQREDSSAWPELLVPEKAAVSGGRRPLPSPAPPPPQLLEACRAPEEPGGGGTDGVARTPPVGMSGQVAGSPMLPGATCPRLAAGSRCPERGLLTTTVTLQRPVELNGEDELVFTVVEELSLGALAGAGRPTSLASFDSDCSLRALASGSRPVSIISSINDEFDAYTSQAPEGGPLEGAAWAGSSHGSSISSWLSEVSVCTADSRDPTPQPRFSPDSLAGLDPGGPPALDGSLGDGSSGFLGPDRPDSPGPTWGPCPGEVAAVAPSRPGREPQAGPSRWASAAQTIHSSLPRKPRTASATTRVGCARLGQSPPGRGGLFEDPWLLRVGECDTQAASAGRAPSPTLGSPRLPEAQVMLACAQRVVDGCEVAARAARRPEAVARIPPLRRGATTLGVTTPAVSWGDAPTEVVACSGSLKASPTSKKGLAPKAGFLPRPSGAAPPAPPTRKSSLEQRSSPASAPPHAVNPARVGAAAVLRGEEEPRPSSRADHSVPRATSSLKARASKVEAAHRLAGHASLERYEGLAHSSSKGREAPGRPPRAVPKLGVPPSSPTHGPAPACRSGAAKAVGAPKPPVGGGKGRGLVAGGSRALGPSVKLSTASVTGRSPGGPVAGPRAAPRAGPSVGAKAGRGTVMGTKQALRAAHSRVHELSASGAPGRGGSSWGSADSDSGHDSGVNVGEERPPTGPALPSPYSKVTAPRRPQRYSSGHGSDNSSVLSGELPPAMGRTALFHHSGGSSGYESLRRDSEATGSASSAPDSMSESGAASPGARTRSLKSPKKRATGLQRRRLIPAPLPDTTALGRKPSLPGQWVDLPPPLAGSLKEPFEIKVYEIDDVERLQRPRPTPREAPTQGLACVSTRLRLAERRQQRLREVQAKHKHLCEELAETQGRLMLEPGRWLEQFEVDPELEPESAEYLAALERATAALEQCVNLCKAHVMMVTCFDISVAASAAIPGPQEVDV
inactive: [1] 0.044 | [2] -0.011 | [3] 0.053 | [4] 0.09 | [5] -0.018

KIF22 (UniProt Q14807)
inactive: [1] 0.047 | [2] 0.077 | [3] 0.014 | [4] -0.159 | [5] -0.198

LTN1 isoform 3 (UniProt O94822)
inactive: [1] -0.059 | [2] 0 | [3] 0.027 | [4] -0.025 | [5] 0.04

MAP4K2 (UniProt Q12851)
inactive: [1] -0.088 | [2] 0.053 | [3] 0.022 | [4] -0.13 | [5] -0.087

KIF2C (UniProt Q99661)
inactive: [1] -0.022 | [2] -0.023 | [3] -0.009 | [4] 0.052 | [5] 0.032

LIG4 (UniProt P49917)
inactive: [1] -0.04 | [2] 0.083 | [3] -0.056 | [4] -0.002 | [5] 0.078

LPIN1 isoform 7 (UniProt Q14693)
UniProt Q14693, sequence (Q14693 whole entry, looked up): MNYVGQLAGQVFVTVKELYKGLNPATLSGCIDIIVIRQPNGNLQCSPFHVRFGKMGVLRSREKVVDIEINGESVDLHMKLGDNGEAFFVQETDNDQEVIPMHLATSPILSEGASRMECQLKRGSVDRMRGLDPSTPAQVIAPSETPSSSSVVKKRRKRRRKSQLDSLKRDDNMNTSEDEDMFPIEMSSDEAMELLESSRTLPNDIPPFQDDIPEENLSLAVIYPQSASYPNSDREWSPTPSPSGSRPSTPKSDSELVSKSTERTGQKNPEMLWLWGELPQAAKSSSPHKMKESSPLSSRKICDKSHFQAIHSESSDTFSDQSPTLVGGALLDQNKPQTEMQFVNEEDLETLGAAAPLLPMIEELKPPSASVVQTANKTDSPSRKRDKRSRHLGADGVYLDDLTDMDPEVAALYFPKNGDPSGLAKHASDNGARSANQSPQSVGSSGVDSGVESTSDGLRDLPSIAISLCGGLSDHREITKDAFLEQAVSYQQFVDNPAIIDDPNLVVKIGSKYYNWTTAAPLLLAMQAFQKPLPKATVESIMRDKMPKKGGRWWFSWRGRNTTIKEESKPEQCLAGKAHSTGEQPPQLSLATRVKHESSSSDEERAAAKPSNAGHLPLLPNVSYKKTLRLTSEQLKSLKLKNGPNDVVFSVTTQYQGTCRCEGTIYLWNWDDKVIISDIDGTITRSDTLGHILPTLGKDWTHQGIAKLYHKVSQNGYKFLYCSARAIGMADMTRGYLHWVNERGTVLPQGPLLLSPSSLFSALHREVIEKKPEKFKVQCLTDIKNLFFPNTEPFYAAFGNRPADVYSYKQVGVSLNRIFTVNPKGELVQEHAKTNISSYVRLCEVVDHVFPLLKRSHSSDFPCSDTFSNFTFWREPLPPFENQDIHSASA
inactive: [1] 0.053 | [2] -0.003 | [3] -0.053 | [4] 0.029 | [5] 0.194
